According to PubChem BioAssay AID2315 (National Center for Advancing Translational Sciences (NCATS), 2010):
Screen size: about 290,000 compounds; about 27,000 (9.3%) were called active. Rule as the data show it: active = inhibition mostly above about 28% (no sharp cut-off); inactive = mostly below about 43%. What follows is part of a selection rich in actives, with near analogues and random picks from the rest.

Test: A qHTS for Small Molecule Inhibitors of Shiga Toxin; also: 0% is about no effect
Details: Vero cells, Shiga toxin protein synthesis inhibition reporter; at 38.7 µM, stronger effect = higher value

**Q.** With `CC(C)c1ccc(OCC(O)CN2CCN(c3ccccn3)CC2)cc1` (stereo unspecified) as the molecule, how does the inhibition read?
**A.** -24.5% (inactive)

**Q.** Which inhibition does the source give for `Cc1ccccc1NC(=S)NNC(=O)c1cccc(Br)c1` here?
**A.** 48.8% (inactive)

**Q.** Which inhibition does the source give for `CCc1ccc(NC(=O)Cn2nnc(C(=O)NCc3ccc4c(c3)OCO4)c2N)cc1` here?
**A.** 0.685% (inactive)

**Q.** Which inhibition does the source give for `CCS(=O)(=O)N1CCC(N2CCN(c3ccccc3)CC2)CC1` here?
**A.** -4.18% (inactive)

**Q.** Which inhibition does the source give for `COc1cccc(N(CC(=O)NCc2ccccc2)C(=O)CCC(=O)Nc2nccs2)c1` here?
**A.** -2.69% (inactive)

**Q.** For `COc1ccc(Nc2ncnc3sc(-c4ccccc4)cc23)c(OC)c1`, which inhibition is on record?
**A.** 4.65% (inactive)

**Q.** With `COc1ccc(C(=O)NC2CCN(C(=O)Nc3ccc(F)cc3)CC2)cc1` as the molecule, how does the inhibition read?
**A.** -7.18% (inactive)

**Q.** With `COc1cccc(-n2c(SCC(=O)c3c[nH]c4ccccc34)nc3ccccc3c2=O)c1` as the molecule, how does the inhibition read?
**A.** -9.99% (inactive)

**Q.** For `Cc1ccc(C(=O)COc2cccc(NC(=O)c3ccco3)c2)cc1`, which inhibition is on record?
**A.** 14.8% (inactive)

**Q.** With `N#Cc1ccc(N2Cc3ccccc3/C2=N/C(=O)Nc2ccc(Cl)cc2)cc1` as the molecule, how does the inhibition read?
**A.** 24.7% (inactive)

**Q.** Which inhibition does the source give for `COc1cc(OC)c(C(=O)Nc2ccccc2-c2ccccc2)cc1OC` here?
**A.** -5.65% (inactive)

**Q.** Which inhibition does the source give for `COc1ccccc1CCNS(=O)(=O)c1cc2c3c(c1)C(C)C(=O)N3CCC2` (stereo unspecified) here?
**A.** -4.37% (inactive)

**Q.** Which inhibition does the source give for `COc1ccc(C)cc1NC(=O)NCCCCc1ccccc1` here?
**A.** 14.6% (inactive)

**Q.** For `Cc1nc(-c2ccc(Cl)cc2)sc1C(=O)CBr`, which inhibition is on record?
**A.** 52.5% (active)

**Q.** For `CN(C)c1ccc(C(CC(=O)O)C(=O)O)cc1` (stereo unspecified), which inhibition is on record?
**A.** 73.8% (active)

**Q.** Which inhibition does the source give for `CCCc1cc(-c2n[nH]c(=S)n2CC)c2ccccc2n1` here?
**A.** -6.2% (inactive)

**Q.** With `Cc1ccccc1N1CCN(S(=O)(=O)c2ccc3ccccc3c2)CC1` as the molecule, how does the inhibition read?
**A.** -3.59% (inactive)

**Q.** For `CC(=O)Nc1ccccc1C(=O)OCC(=O)c1cccc2ccccc12`, which inhibition is on record?
**A.** -4.88% (inactive)

**Q.** Which inhibition does the source give for `CCCC(=O)N1c2ccc(-c3csc(N)n3)cc2CC1C` (stereo unspecified) here?
**A.** 71.3% (active)

**Q.** For `COc1ccc(NC(=O)C/C(C)=N/NC(=O)c2cnccn2)cc1Cl`, which inhibition is on record?
**A.** 45.4% (active)

**Q.** With `Cc1cc2ncn(CCCCOc3ccccc3)c2cc1C` as the molecule, how does the inhibition read?
**A.** -3.93% (inactive)

**Q.** With `COc1ccccc1OCC(=O)O/N=C(\N)c1ccccn1` as the molecule, how does the inhibition read?
**A.** 55.8% (active)

**Q.** For `CCCCN(CCCC)CCNC(=O)CN1C(=O)COc2ccc(S(=O)(=O)N3CCOCC3)cc21`, which inhibition is on record?
**A.** -2.7% (inactive)

**Q.** With `Cc1nn(-c2ccccc2)c(Cl)c1/C=N/NC(=O)c1nn(C)cc1[N+](=O)[O-]` as the molecule, how does the inhibition read?
**A.** 31.8% (inactive)

**Q.** For `O=C(NC1CCCC1)c1ccc(Br)s1`, which inhibition is on record?
**A.** 30.7% (inactive)

**Q.** With `Cc1noc(C)c1/C=N/Nc1ccc2ccccc2n1` as the molecule, how does the inhibition read?
**A.** 64.2% (active)

**Q.** With `CC(=O)c1cc(-c2ccccc2)n(CC(=O)NC2CCCCC2)c1C` as the molecule, how does the inhibition read?
**A.** 26.5% (inactive)

**Q.** Which inhibition does the source give for `CS(=O)(=O)N(CC(=O)N1CCN(Cc2ccccc2)CC1)c1ccc2c(c1)OCCO2` here?
**A.** -18.5% (inactive)

**Q.** For `COc1ccc2nc(SCc3ccccc3)nc(C)c2c1`, which inhibition is on record?
**A.** 70.1% (active)

**Q.** Which inhibition does the source give for `O=[N+]([O-])c1cc(C(F)(F)F)ccc1NCCc1ccncc1` here?
**A.** 2.61% (inactive)

**Q.** With `CCCCNC(=O)c1cn(CC)c2cc(N3CCN(C(=O)c4ccco4)CC3)c(F)cc2c1=O` as the molecule, how does the inhibition read?
**A.** -7.36% (inactive)

**Q.** Which inhibition does the source give for `Cc1ccc(NC(=S)Nc2ncccc2C)c(C)c1` here?
**A.** 54.2% (active)

**Q.** With `CCCc1c(C(=O)O)cnn1-c1ccc(Cl)cc1` as the molecule, how does the inhibition read?
**A.** 9.39% (inactive)

**Q.** Which inhibition does the source give for `O=C(Cc1ccc(Cl)cc1)NC(=S)Nc1ccccc1O` here?
**A.** -14.5% (inactive)

**Q.** With `Cc1cc(NS(=O)(=O)c2ccc(NC(=O)C(C)Oc3cccc(C)c3C)cc2)nc(C)n1` (stereo unspecified) as the molecule, how does the inhibition read?
**A.** 1.79% (inactive)

**Q.** With `CC(NC(=O)c1cccc2ccccc12)c1ccc2c(c1)CCCC2` (stereo unspecified) as the molecule, how does the inhibition read?
**A.** -3.09% (inactive)

**Q.** For `O=C(c1cn2ccccc2n1)N1CCc2c([nH]c3ccccc23)C1c1ccccn1` (stereo unspecified), which inhibition is on record?
**A.** 13.1% (inactive)

**Q.** For `Cc1ccnc(NC(=O)c2ccc(Cl)c([N+](=O)[O-])c2)c1`, which inhibition is on record?
**A.** 50.2% (active)

**Q.** For `Cc1cc(C)c2oc(C(=O)Nc3ccc(S(=O)(=O)Nc4nccc(C)n4)cc3)cc(=O)c2c1`, which inhibition is on record?
**A.** 2.27% (inactive)

**Q.** For `COc1ccc(NC(=O)C2=CC(c3ccc(OC)c(OC)c3)=NS(=O)(=O)N2C)cc1`, which inhibition is on record?
**A.** 7.8% (inactive)

**Q.** With `CSCC[C@H](NC(=O)N1CCn2c1nc1ccccc12)C(=O)NCc1ccc2c(c1)OCO2` as the molecule, how does the inhibition read?
**A.** -0.771% (inactive)

**Q.** With `Cc1ccc(CC2(O)CCN(CCOc3ccc(O)cc3)CC2)cc1` as the molecule, how does the inhibition read?
**A.** -5.63% (inactive)

**Q.** With `CN(CCNC(=O)c1cc2c(-c3ccccc3F)nn(C)c2s1)C1CCCCC1` as the molecule, how does the inhibition read?
**A.** -4.2% (inactive)

**Q.** Which inhibition does the source give for `CCOc1ccc(/C(O)=C2\C(=O)C(=O)N(c3ccc(OC)cc3)C2c2ccccc2[N+](=O)[O-])cc1` (stereo unspecified) here?
**A.** 26.8% (active)

**Q.** Which inhibition does the source give for `CC(=O)c1ccc(N2CCN(S(=O)(=O)c3ccc4c(c3)CC(=O)N4C)CC2)cc1` here?
**A.** 54.4% (active)

**Q.** For `CC12CCC(C(=O)N(NC(=O)c3ccccc3O)C1=O)C2(C)C` (stereo unspecified), which inhibition is on record?
**A.** 10.2% (inactive)

**Q.** For `COc1cc2c(cc1OC)C(/C=C/c1ccco1)=NCC2`, which inhibition is on record?
**A.** -7.71% (inactive)

**Q.** For `O=CN1CCN(C(=O)c2ccc(Br)o2)CC1`, which inhibition is on record?
**A.** 17.4% (inactive)

**Q.** With `Cn1c(=O)n(C)c2cc(C(=O)Nc3ccc(Br)cc3)ccc21` as the molecule, how does the inhibition read?
**A.** -10.4% (inactive)

**Q.** Which inhibition does the source give for `CCOC(=O)CSc1nc2sc3c(c2c(=O)[nH]1)CC(C)(C)OC3` here?
**A.** -6.92% (inactive)

**Q.** Which inhibition does the source give for `Cc1nc(SCC(=O)NC2CCCC2)[nH]c(=O)c1C` here?
**A.** -3% (inactive)

**Q.** With `Cc1ccc(C(CNC(=O)Nc2ccccc2)N2CCN(C)CC2)cc1` (stereo unspecified) as the molecule, how does the inhibition read?
**A.** -3.91% (inactive)

**Q.** With `Cc1nc(Nc2ccccc2F)c2nnn(Cc3ccccc3Cl)c2n1` as the molecule, how does the inhibition read?
**A.** -8.68% (inactive)

**Q.** For `CCn1ccnc1CN(C)C(=O)c1ccc2nc(Cc3ccc(OC)cc3)oc2c1`, which inhibition is on record?
**A.** -2.76% (inactive)

**Q.** With `Clc1ccc(C[n+]2cc(-c3ccccc3)n3c2CCC3)cc1` as the molecule, how does the inhibition read?
**A.** 12.3% (inactive)

**Q.** Which inhibition does the source give for `C=CCNc1cnn(-c2ccc(C)cc2)c(=O)c1Cl` here?
**A.** 127% (active)

**Q.** For `Cc1ccc(-n2nc3cc(Cl)c(NC(=O)c4ccco4)cc3n2)cc1`, which inhibition is on record?
**A.** 75.3% (active)

**Q.** For `O=C(N/N=C/c1cccc(O)c1)c1cc2c(ccc3ccccc32)o1`, which inhibition is on record?
**A.** 6% (inactive)

**Q.** Which inhibition does the source give for `Cc1cccc(NC(=S)N2CCC(c3nc4ccccc4s3)CC2)c1` here?
**A.** -9.34% (inactive)

**Q.** With `COc1ccc(-c2nn(-c3ccccc3)cc2C(=O)Nc2nccs2)cc1OC` as the molecule, how does the inhibition read?
**A.** 12.9% (inactive)

**Q.** Which inhibition does the source give for `CC(=O)NC1CCN(CC(=O)Nc2nccs2)CC1` here?
**A.** -3.57% (inactive)
